# Screens: PubChem BioAssay, National Center for Advancing Translational Sciences (NCATS)
# Rows were chosen to be rich in hits. Some 11% of all compounds tested hit in one or more screens of this group.
# Pf growth 96h – inhibits malaria parasite growth, 96 h; P. falciparum luciferase reporter growth, 96 h; Potency, µM (top dose mostly 28.7 µM), without a hit: top-dose activity change, negative = inhibition, most hits filed as inhibitors; 320,000 compounds, 6.9% hits; AID 504834; note: % is set by controls: 0 for no effect and ±100 for the full control effect
#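 Luminescence readout: decreased luciferase signal marks inhibited growth of reporter-expressing P. falciparum in infected red cells (2% hematocrit, 0.05% parasitemia final), exposed to compound two generations (96 h, 37 C, 5% CO2).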
# Sm TGR block – blocks Schistosoma mansoni thioredoxin glutathione reductase. Potency, µM (series often up to 114 µM), without a hit: top-dose activity change, negative = inhibition, actives largely listed as inhibitors. AID 485364. 360,000 compounds, 3% hits. Q962Y6. purified TGR, DTNB reduction, TNB absorbance 405 nm; note: % is set by controls: 0 for no effect and ±100 for the full control effect; nearly all actives have a fitted effect of over 60% in size
#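 First, TGR (20 nM dispensed) and NADPH were mixed with compound. Second, a 15 min room-temperature incubation followed. Third, further NADPH and then DTNB were added to start the reaction. Finally, TNB absorbance was monitored kinetically.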
# Pf growth 48h – inhibits P. falciparum growth in the first generation, 48 h; Potency, µM (series often up to 28.7 µM), without a hit: at the top dose activity change, negative = inhibition, actives largely listed as inhibitors; AID 504832; P. falciparum luciferase growth in erythrocytes, 48 h; 310,000 compounds, 5.9% hits; note: % is set by controls: 0 for no effect and ±100 for the full control effect
#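 A one-generation exposure of luciferase-tagged malaria parasites in RPMI 1640/Albumax erythrocyte culture, 37 C and 5% CO2. Inhibition is inferred from decreased luminescence after adding detection reagent.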
# NS1 inh – blocks influenza NS1 protein function; 270,000 compounds, 0.4% hits; AID 2326; Potency, µM (highest dose often 46.1 µM), for the others: top-dose activity, positive = more growth; calls by dose curve; note: actives are rising curves; nearly all actives have a fitted effect of over 50% in size
#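 Compounds were scored for reversing the slow growth caused by influenza A NS1 in S. cerevisiae, measured by optical density at 600 nm. Assay medium contained 2% galactose at pH 6.0; NS1-free yeast of the same strain were the positive control.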
# AMA1 RON2 block – AMA1-RON2 (P. falciparum) interaction inhibition; AlphaScreen AMA1-biotinylated RON2 peptide binding; Potency, µM (titrated, usually from 58.2 µM), inactives show at the top dose activity change, negative = inhibition, usual class: inhibitors; 360,000 compounds, 0.2% hits;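 note: 0% = vehicle wells and -100% = peptide control; nearly all actives have a fitted effect of over 45% in size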
#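 AMA1 (3D7) with his tag at 25 nM final met compounds first, then biotinylated RON2 peptide at 25 nM; detection used donor plus acceptor beads, 10 µg/mL apiece, read by AlphaScreen after 30 min at room temperature.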
# * = called active by the depositor; u = inconclusive; x = no result shown; [ ] = dose if it differs, or a comment. Unless noted, calls come from the whole dose curve; as a rule, active = well fitted curve in the direction sought with a large enough effect; inconclusive = small, poorly fitted or top-dose-only effect, or another doubt; inactive = no such curve, though single readings can be large; an effect the other way counts as inactive or inconclusive. Potency is the fitted concentration of half-maximal effect.
SMILES,Pf growth 96h,Sm TGR block,Pf growth 48h,NS1 inh,AMA1 RON2 block
O=S(=O)(c1ccc(OC(F)(F)F)cc1)N1CCCC(c2ccccc2)C1 (stereo not given),30%,-6%,24%,0%,0%
O=C1C2CC=CCC2C(=O)N1c1ccc(OCC(O)Cn2nnc3ccccc32)cc1 (stereo not given),15µM*,4%,x,-11%,13%
Cc1ccc(C(=O)CC(=O)c2ccc(C)cc2O)cc1,7.4µM*,-23%,-61%,-6%,38%
COc1cc(CCCN2C(=S)NC[C@H]2Cc2ccc(O)cc2)cc(OC)c1OC,-1%,-3%,10%,1%,3%
Cc1ccc(NC(=O)c2ccccc2NS(=O)(=O)c2ccc(F)cc2)cc1S(=O)(=O)N1CCCCC1,12µM*,0%,13µM*,25%,-3%[11.6 µM]
CCCc1cc(C(=O)Nc2c(C)n(C)n(-c3ccccc3)c2=O)no1,9.3µM*,-4%,x,7%,1%
CCN(C(=O)C1CCCN(c2ncnc3c2nc2n3CCCCC2)C1)c1cccc(C)c1 (stereo not given),x,6%,x,x,x
COCCOC(=O)C1=C(C)OC(N)=C(C#N)C1c1ccc2c(c1)OCO2 (stereo not given),x,-26%,-12%,2%,-7%
CC(C)N(Cc1nccn1C)C(=O)C1CCC(=O)N(CCc2ccccc2)C1 (stereo not given),x,x,x,x,1%
O=C(CSc1n[nH]c(=O)[nH]c1=O)NC1CCCCC1,-31%,13%,18%,9%,-10%
CSCC[C@H](NC(=O)c1cc([N+](=O)[O-])ccc1Cl)c1nc2ccccc2[nH]1,15µM*,-25%,12µM*,1%,3%
COc1cc(C2c3c(-c4cc(C)cc(C)c4O)n[nH]c3C(=O)N2CCCO)cc(OC)c1OC (stereo not given),-3%[5.75 µM],12%,u,-10%,54%
Cc1nc(-c2ccc(F)cc2)c(CC(=O)Nc2ccc(C)c(S(=O)(=O)N3CCOCC3)c2)s1,9.3µM*,1%,8.3µM*,8%,13%
CN1CCN(CC(=O)c2ccccc2F)CC1,-12%,11µM*,-24%,1%,-8%
CCOC(=O)c1cnc2nc(NCc3cccc(Br)c3)[nH]n2c1=O,x,-2%,x,x,x
COc1cccc(N2C(=O)/C(=C/c3ccc(C)o3)C(=O)NC2=S)c1,u,1.8µM*,12%,5%,33%
CC(=O)c1cccc(S(=O)(=O)N2CCCC(c3nc4c(nnn4Cc4cccc(Cl)c4)c(=O)[nH]3)C2)c1 (stereo not given),8.3µM*,1%,7.4µM*,4%,-18%
CC(C)(C)n1nnnc1C(c1cccs1)N(Cc1cccnc1)Cc1ccccc1Cl (stereo not given),110%,2%,2.9µM*,-22%,-11%
COc1ccc(C2c3ccsc3CCN2C(=O)C(C)(C)C)cc1 (stereo not given),u,-3%,u,1%,-19%
CC(C)C[C@H]1CN(CCCC[C@H]2CNC(=O)C(=O)N2CCc2ccc(O)cc2)C(=O)C(=O)N1CCc1ccc(O)cc1,x,x,x,x,2%
Cc1nc2nc(SCC(=O)NCCCN3CCCC(C)C3)nn2c(C)c1Cc1ccccc1Cl (stereo not given),31%,-7%,13µM*,-5%,2%
COc1ccc(C(=O)Nc2nc(C)cs2)cc1S(=O)(=O)N1CCOCC1,x,x,x,x,1%
COc1ccc(NC(=O)CSc2nc3nc(C)cc(C)n3n2)cc1OC,x,-8%,x,x,x
COc1ccc(C(=O)Nc2cccc(C)n2)cc1S(=O)(=O)N1CCCc2ccccc21,x,x,x,x,-6%
O=C(Cn1c(=S)[nH]c2ccccc2c1=O)N1CCN(c2ccc(F)cc2)CC1,-20%,-4%,-10%,x,-1%
SMILES,Pf growth 96h,Sm TGR block,Pf growth 48h,NS1 inh,AMA1 RON2 block
O=C(O)C1=C[C@H](c2ccc(F)cc2)C[C@H](OCc2ccc(CO)cc2)O1,-2%,35µM*,44%,4%,14%
C=CCN=C(NC#N)SC,26%,4%,0.23µM*,11%,3%
Cc1ccc(NC(=O)c2cccc(S(=O)(=O)N(C)c3ccccc3)c2)cc1S(=O)(=O)N1CCOCC1,12µM*,1%,u,u,-21%
O=C(Nc1ccc2c(c1)OCO2)NC1(C(F)(F)F)Oc2ccccc2O1,-20%,35µM*,x,-2%,-15%
O=C(C1CCN(c2nc(-c3ccccc3)nc3c2CCC3)CC1)N1CCCC1,x,x,x,x,-13%
CCN(CC)CCN1C(=O)c2ccccc2NC1c1ccc(N(C)C)cc1 (stereo not given),x,-5%,0.41µM*,-58%,-4%
CC(C)CCn1c(=O)c2ccccc2n2c(CN(C)Cc3ccccc3)nnc12,13µM*,-6%,u,-17%,-8%
COc1cccc(NC(=O)CN(C)C(C)C(=O)Nc2cc([N+](=O)[O-])ccc2Cl)c1 (stereo not given),-17%,5%,-16%,x,62%
O=C(c1ccco1)N1CCN(c2ncnc3c2[nH]c2ccccc23)CC1,5%,u,u,-7%,x
O=C(c1ccccc1)N1N=C(c2ccccc2O)CC1c1ccccc1 (stereo not given),u,12%,5.9µM*,-1%,-1%
Cn1nc(C(=O)Nc2ccc(S(=O)(=O)NCc3ccco3)cc2)c2ccccc2c1=O,12µM*,3%,u,-2%,-1%
Cc1nn(-c2ccc(N3CCCCC3)nn2)c(C)c1CCC(=O)NCc1ccccc1,x,-1%,x,x,x
Cc1cccc2c1-c1sc(C(=O)NCCc3ccc(Cl)cc3)cc1CO2,x,-10%,x,x,x
CCCCCOC(=O)c1ccc(NC(=O)c2ccco2)cc1,3%,0%,1.3µM*,-82%,-7%
COc1ccc([C@@H](C)NC(=O)CCc2nnc(-c3cc(C)on3)o2)cc1,2.9µM*,-1%,19%,0%,0%
COc1ccc(CCN2C(=O)c3[nH]nc(-c4ccccc4O)c3C2c2ccc(O)c(OC)c2)cc1 (stereo not given),x,0%,x,x,x
O=C(O)c1cccc(NS(=O)(=O)c2ccc3c(c2)OCCCO3)c1,24%,1%,-5%,x,7%
CC(C)CC(=O)Nc1ccc(C(=O)COc2ccc(-c3nnco3)cc2)cc1,2.1µM*,-7%,u,-6%,11%
